These results are taken from PubChem BioAssay AID504843 (Broad Institute, 2011).

About 360 (30%) of roughly 1,200 compounds were called active. The list is a sample of the results. Entries with a potency or affinity are not part of this list. Unmarked numbers belong to inactive results. How the calls were made is not given here.

The experiment is described as follows: bacterial growth inhibition, dose response, counter-screen, BacTiter-Glo luminescence, cherry-picked samples (AID 504843).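 Further: growth measured after 8 h incubation at 30 °C; 0% = median of sample compound wells and -100% = antibiotic control wells.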 The note with it: BacTiter-Glo ATP luminescence; series mostly up to 15 µM; activity change, negative = inhibition: at the top concentration. In general terms: A counterscreen serves to expose hits that act by an unwanted route or on another target.
Turning to `CCCc1c(O)nc(SC2CC(=O)N(c3ccc(OC)cc3)C2=O)[nH]c1=O` (stereo not given), the “activity change, negative = inhibition” value was 7.76%. For `CC(C)CNC(=S)NC1CCCC1`, the “activity change, negative = inhibition” value was 14.6%. The value for `COc1cc(SC)ccc1C(=O)Nc1cc(C)ccn1` was 9.39%. The value for `COc1cc2cc(C(c3nnnn3Cc3ccc(F)cc3)N3CCCCCC3)c(=O)[nH]c2cc1OC` (stereo not given) was 24.9%; that for `O=C(O)C1CCCCN1S(=O)(=O)c1ccc(Cl)s1` (stereo not given) was 8.83%.

With `O=S(=O)(NC1CCCC1)c1cc(F)ccc1F`, the “activity change, negative = inhibition” value is -12.1%. The value for `Cc1cc(=O)oc2cc(OCC(=O)OCC(=O)N3CCc4ccccc43)ccc12` was -9.69%; that for `CCc1nc2nc(C)c(NS(=O)(=O)c3ccc(Cl)s3)c(=O)n2[nH]1` was -0.224%. In the case of `Cc1ccc(=O)n(-c2ccccc2)c1`, the “activity change, negative = inhibition” value was 13.6%. The value for `COc1ccc(Cc2nnc(NS(=O)(=O)c3ccc(Cl)cc3)s2)cc1OC` was -1.52%.

For `COc1ccc(Cl)cc1S(=O)(=O)Nc1noc2ccccc12`, the “activity change, negative = inhibition” value was 19.9%. `CC(C)(CO)[C@@H](O)C(=O)NCCC(=O)O`: the “activity change, negative = inhibition” value was 1.6%.

Regarding `COc1cc(C(=O)NCCOC(=O)c2cccc(N(C)C)c2)cc(OC)c1OC`, the “activity change, negative = inhibition” value was -6.73%. The value for `N#Cc1c(N)nc2c(c1-c1ccncc1)CCCCC2` was -1.17%; that for `Cc1ccccc1-n1c(SCC(=O)N2CCOCC2)nc(O)c(Cc2ccccc2)c1=O` was -10.1%. As for `CN(Cc1ccccc1)C(=O)N1CCOCC1`, the “activity change, negative = inhibition” value was 1.22%. In the case of `Cc1cc(C)n2nc(SC(C)C(=O)N3CC(C)OC(C)C3)nc2n1` (stereo not given) it was 1.03%; in that of `COc1ccc(OC)c(NC(=O)c2cccnc2)c1`, -6.8%. The value for `CN1CCN(c2ccc(S(=O)(=O)N3CCCCC3)cc2NC(=O)c2cccc([N+](=O)[O-])c2)CC1` was 4.22%; that for `O=C(O)c1ccc(N/N=C/c2ccc(-c3ccccc3)cc2)cc1` was -0.556%; that for `O=C(O)c1ccc(NS(=O)(=O)c2cc(C(=O)O)ccc2Br)cc1` was 1.32%. Turning to `Cc1ccnc(NS(=O)(=O)c2ccc(NS(=O)(=O)c3ccccc3)cc2)n1`, the “activity change, negative = inhibition” value was -9.57%. Turning to `Brc1ccc(NC2=Nc3ccccc3CC2)cc1`, the “activity change, negative = inhibition” value was -1.59%. The value for `C[C@@H]1O[C@@H](Oc2c(-c3ccc(O)c(O)c3)oc3cc(O)cc(O)c3c2=O)[C@H](O)[C@H](O)[C@H]1O` was 13.4%. In the case of `C[C@H](NC(=O)c1nc[nH]c1C(=O)NCc1ccc(CNC(=O)OC(C)(C)C)cc1)c1ccccc1`, the “activity change, negative = inhibition” value is -13%. Consider `CC(C)(C)OC(=O)[C@H](Cc1ccccc1)NC(=O)c1nc[nH]c1C(=O)NC1CCN(C(=O)OC(C)(C)C)CC1`, for which the “activity change, negative = inhibition” value is 16%. For the compound `Cn1cc(CN2CCC(CO)(CCCc3ccccc3)CC2)c(-c2ccccc2)n1`, the “activity change, negative = inhibition” value was 9.02%.

Take `O=C(CCc1ccccc1)N1CCN(Cc2ccc(F)cc2Cl)CC1`: the “activity change, negative = inhibition” value was 14.4%.

For `CCCn1c(N)c(C(=O)CSc2nc(C)cs2)c(=O)n(C)c1=O`, the “activity change, negative = inhibition” value was 23.1%. As for `O=C(Nc1ccccc1OC(F)F)c1oc2ccccc2c1COc1ccccc1`, the “activity change, negative = inhibition” value was -3.7%.
